Source: PubChem BioAssay AID492948 (National Center for Advancing Translational Sciences (NCATS), 2010)
Results filed as inconclusive are left out. Activity calls are given as the source filed them. Calls follow the shape of the dose curve; as a rule, active = well fitted activation curve with a large enough effect; inconclusive = small, poorly fitted or top-dose-only effect; inactive = no such curve, though single readings can be large or run the other way.

Assay: qHTS Assay for Agonists of the Relaxin Receptor RXFP1: V1B Hit Validation;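 also: counter-screen in HEK293 cells expressing V1B rather than RXFP1 for selectivity; nearly all actives have a fitted effect of over 65% in size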;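 as to activation: cAMP accumulation with PDE4 inhibitor Ro 20-1724 present during compound exposure; 0% = buffer alone basal and 100% = 29 nM porcine relaxin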
Details: HEK293 V1B cells, cAMP TR-FRET, 30 min; series mostly up to 115 µM; activation: at the top concentration
Procedure, shortened: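 HEK293 cells (2000/well) were exposed to compounds for 30 min at 37C with PDE4 inhibitor Ro 20174. cAMP was read by TR-FRET after lysis, normalized to buffer and 29 nM porcine relaxin, and EC50 was fitted by Hill equation.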
Potency is read from the fitted curve at half-maximal effect.

Potency, inactive:
O=C(Nc1ccccc1C(=O)Nc1ccccc1C(=O)NCc1ccco1)c1ccco1

Potency, active:
CCS(=O)(=O)c1nc(S(=O)(=O)c2ccc(Cl)cc2)c(N2CCN(CCO)CC2)s1 34.6 µM
Cc1cc(C(=O)OCC(=O)c2ccc(Br)s2)no1 21.8 µM
O=c1c2ccccc2cnn1Cc1n[nH]c(=S)n1-c1ccc(F)c(Cl)c1 21.9 µM
S=c1nc[nH]c2c1[nH]c1ccccc12 6.9 µM
CCN(CC)S(=O)(=O)c1ccc(C)c(NC(=O)Cn2cnc3cc([N+](=O)[O-])ccc3c2=O)c1 34.6 µM
O=C(Oc1ccccc1)Oc1ccc2c(c1)oc(=O)c1ccccc12 21.8 µM
COc1ccccc1CNS(=O)(=O)c1cc(CN2C(=O)c3cccnc3C2=O)ccc1OC 27.5 µM
Nc1ncnc2c1ncn2[C@@H]1O[C@H](COS(=O)(=O)O)[C@@H](O)[C@H]1O 6.9 µM
Brc1ccc2ncnc(NCc3cccnc3)c2c1 38.9 µM
COc1ccc(CN2C(=O)c3cccnc3C2=O)cc1S(=O)(=O)NC1CCCCC1 34.6 µM
CC(C)n1c(SCC(=O)N2CCN(C(=O)c3ccco3)CC2)nc2c1c(=O)n(C)c(=O)n2C 6.9 µM
Cc1cccc2cc(C#N)c(SCC(=O)NCc3cccs3)nc12 19.4 µM
Cc1nc2scc(C)n2c(=O)c1S(=O)(=O)N1CCN(c2ccccn2)CC1 30.9 µM
CCOC(=O)c1cc2c(=O)n3ccccc3nc2n(Cc2ccco2)c1=NC(=O)c1ccccc1OCC 38.9 µM
O=C(Nc1cc(S(=O)(=O)N2CCOCC2)ccc1N1CCOCC1)c1cn2ccccc2n1 30.9 µM
CCn1c(SCC(=O)Nc2ccc(NC(C)=O)cc2)nc2c1c(=O)n(C)c(=O)n2C 30.9 µM
Cn1c(=O)c2sccc2n2c(CCCC(=O)NCc3cccnc3)nnc12 19.4 µM
Cc1ccnc(NS(=O)(=O)c2ccc(N3C(=O)c4ccccc4C3=O)cc2)n1 14.9 µM
Nc1c(Cl)cc(-c2[nH]c3cc(C(=O)NCCO)ccc3c(=O)c2O)cc1Cl 34.6 µM
COc1ccc(Cl)cc1-c1n[nH]c(=S)o1 4.35 µM
O=C(O)c1cc(-c2ccco2)nc2ccc(Br)cc12 19.4 µM
CC[N+](CC)(CCCCS(=O)(=O)[O-])CCNP1(=O)C=C(c2ccccc2)OC(c2ccccc2)=C1 38.9 µM

activation, inactive:
COc1ccc(Nc2ncc(C#N)c(N)n2)c(OC)c1 -2.08%
COc1cc(-c2nnc(SCC(=O)N(C)C3CCS(=O)(=O)C3)o2)cc(OC)c1OC (configuration not stated) 6.32% [at 44.9 µM]
O=C(O)CNC(=O)c1ccccc1NC(=O)c1ccco1 -1.05% [at 127 µM]
COc1ccc(/C=C2/SC(=O)N(CC(=O)Nc3cc(C)on3)C2=O)cc1OC -72.1%
Cc1cccc(C(=O)Nc2ccccc2C(=O)NCc2ccco2)c1 -0.448% [at 127 µM]
CCN(c1ccccc1)S(=O)(=O)c1ccc(OC)c(NC(=O)C2CC(=O)N(Cc3ccccc3)C2)c1 (configuration not stated) -0.441%
Cc1cccc(NC(=O)c2ccccc2NC(=O)c2ccco2)c1 5.32% [at 127 µM]
O=C(Nc1ccccc1C(=O)Nc1ccccc1)c1ccco1 1.83% [at 127 µM]
CC[n+]1ccc(/C=C/c2ccc(N(C)C)cc2)c2ccccc21 -21.1%
O=C(O)c1ccc(CN2C(=O)c3ccc(C(=O)O)cc3C2=O)cc1 0.0432%
Nc1c(S(=O)(=O)O)cc(NC(=O)c2ccccc2)c2c1C(=O)c1ccccc1C2=O -16.6%
O=C(Nc1ccccc1C(=O)NCCc1ccccc1)c1ccco1 3.59% [at 127 µM]
O=C(Nc1ccccc1C(=O)NCc1ccco1)c1ccco1 4.18% [at 127 µM]
COCCNC(=O)NC(=O)COC(=O)C12CC3CC(CC(NC(C)=O)(C3)C1)C2 5% [at 44.9 µM]
